# KB-V1 cytotox = kills drug-selected multidrug resistant KB-V1 cells. KB-V1 MDR cells viability, CellTiter-Glo, 72 h. Potency, µM (highest dose often 46.1 µM), usual class: cytotoxic. 400,000 tested, 3.4% active. AID 1347076; further: nearly all actives have a fitted effect of over 60% in size
#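 Following 72 h at 37 degrees C with compound, KB-V1 cell viability was read by CellTiter-Glo luminescence, medium being phenol-red-free DMEM plus 10% FBS; concentration-response parameters came from normalized, curve-fitted qHTS data.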
# D3 antag = antagonists of human D3 dopamine receptor; P35462; D3R cells, DiscoveRx beta-arrestin luminescence, antagonist mode; hits give low values; max response, negative = inhibition, %; 360,000 tested, 2.5% active; AID 652054; in the data active means max response below about -50%; inconclusive means no clear call, values can overlap the other calls
# Target sequence (P35462 whole entry, looked up): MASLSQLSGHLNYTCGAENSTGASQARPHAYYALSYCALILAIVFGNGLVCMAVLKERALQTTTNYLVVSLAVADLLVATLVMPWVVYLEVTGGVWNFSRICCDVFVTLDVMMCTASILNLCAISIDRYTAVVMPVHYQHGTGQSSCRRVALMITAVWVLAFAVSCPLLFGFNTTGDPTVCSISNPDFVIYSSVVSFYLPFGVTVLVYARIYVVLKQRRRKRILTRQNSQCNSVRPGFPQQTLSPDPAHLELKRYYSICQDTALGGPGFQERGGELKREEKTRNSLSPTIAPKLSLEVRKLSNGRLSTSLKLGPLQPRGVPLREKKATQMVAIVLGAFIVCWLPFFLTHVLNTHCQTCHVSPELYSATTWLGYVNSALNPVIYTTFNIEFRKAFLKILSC
#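 Cells plated overnight at 1500 cells/well, then exposed to library compounds with dopamine controls for 90 minutes at 37 degrees C. DiscoveRx reagent added for 30–60 minutes at room temperature; luminescence read, quantitative HTS format.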
# MCF10A rereplic = inducers of DNA re-replication in MCF 10A breast cells | MCF 10A DNA re-replication, Hoechst nuclear intensity, 48 h | Potency, µM (highest dose often 46.1 µM), most hits filed as activators | 350,000 tested, 2.9% active | AID 624296; further: nearly all actives have a fitted effect of over 50% in size
# KB-3-1 tox = kills parental KB-3-1 adenocarcinoma cells; Potency, µM (highest dose often 46.1 µM), usual class: cytotoxic; KB-3-1 viability, CellTiter-Glo ATP luminescence, 72 h; AID 1347075; 400,000 tested, 1.4% active; further: nearly all actives have a fitted effect of over 60% in size
#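 72 h, 37 °C compound treatment of KB-3-1 parental cells; CellTiter-Glo added, 10 min, luminescence read. Data corrected against DMSO-only plates and normalized before curve fitting.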
# SW480 rereplic = inducers of DNA re-replication in SW480 colon cancer cells; 340,000 tested, 1.8% active; AID 624297; Potency, µM (titrated, usually from 46.1 µM), most hits filed as activators; SW480 DNA re-replication, Hoechst DNA content imaging, 48 h; further: nearly all actives have a fitted effect of over 55% in size
#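 Compounds, transferred as 23 nL by pin tool, were incubated with cells for 48 hr; DNA content per nucleus was then quantified by Hoechst staining and fluorescence plate imaging.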
# D3 ag = activates the human D3 dopamine receptor; P35462; D3R DiscoveRx beta-arrestin cells, luminescence, 90 min; max activation, %; 410,000 tested, 0.58% active; AID 652048; in the data active means max activation above about 30%
#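 Agonist mode: compounds and dopamine controls were applied to plated cells for 90 min at 37 degrees C after an overnight attachment at 1500 cells/well. Luminescent read-out followed 30 - 60 minutes at room temperature with DiscoveRx detection reagent.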
# Numbers stand for hits; – = inactive; ? = inconclusive; · = no result given; [ ] = another dose, or the depositor's remark. Most compounds without a hit are left out; they make up all but 8.9% or so of the library. Unless noted, the call rests on the fitted dose curve; in most records, active means well fitted curve in the direction sought with a large enough effect; inconclusive means small, poorly fitted or top-dose-only effect, or another doubt; inactive means no such curve, though single readings can be large; an effect the other way counts as inactive or inconclusive.
SMILES,KB-V1 cytotox,D3 antag,MCF10A rereplic,KB-3-1 tox,SW480 rereplic,D3 ag
CC1=C(C(=O)OCc2ccc3c(c2)OCO3)C(c2ccc(F)cc2)NC(=O)N1 (configuration not stated),8.2µM,–,–,14.6µM,–,–
O=c1[nH]c(SCc2ccc(F)cc2)nc2c1CCCC2,–,·,·,–,·,–
O=C(O)c1cccc(N2C(=O)c3ccc(Oc4ccc(Cl)cc4)cc3C2=O)c1,–,–,?,–,–,–
Cc1nc(-c2ccccc2)sc1CCNS(=O)(=O)c1ccc(Br)cc1,21µM,·,·,?,·,–
Cc1ccc(Cl)cc1N1CCN(C(=O)CSc2ccsc2[N+](=O)[O-])CC1,5.2µM,–,?,–,–,–
CCN(CC)c1ccc(C(=O)N2CCc3c([nH]c4ccccc34)C2c2ccc(F)cc2)cc1 (configuration not stated),·,·,·,·,·,–
CC(C)Oc1ccc(CNS(=O)(=O)c2cnc(N)nc2)cc1,·,·,·,·,·,–
O=C1c2ccccc2C2N1CCCN2C(=O)c1sc2ccccc2c1Cl (configuration not stated),?,–,·,?,·,–
Cc1ccc(Cn2c(C(CO)Nc3nc(-c4ccc(F)cc4)cs3)nc3ccccc32)cc1 (configuration not stated),–,–,?,16µM,–,–
COc1ccc2nc(N3C(=O)C(O)=C(C(=O)c4ccco4)C3c3ccc(OC)c(OC)c3)sc2c1 (configuration not stated),–,–,·,–,·,–
O=S(=O)(NCCc1csc2nc(-c3ccccc3)nn12)c1cccs1,·,·,·,·,·,–
O=c1cc(CO)oc(CN2CCN(c3cccc(C(F)(F)F)c3)CC2)c1O,–,-64,–,–,–,–
COc1cc2c(cc1NC(=O)CSc1nc3ccccc3[nH]1)oc1ccccc12,–,-74.7,?,–,?,–
O=C1c2ccccc2C(=O)N1CCc1csc(NNc2nc(CCN3C(=O)c4ccccc4C3=O)cs2)n1,–,–,–,–,–,–
CCC1=[N+](CC(=O)c2ccc(C)cc2)CCn2c(C)ccc21,–,–,?,18µM,–,–
COc1ccc(-n2nnnc2SCC(=O)NC2CCCC2)cc1OC,?,–,–,–,–,–
CCN(CC)c1nc(-c2ccccn2)nc(-c2ccccc2)c1C#N,16µM,–,–,?,–,–
O=c1c2ccccc2sc2ccccc12,?,–,–,?,–,–
O=C(CN1CCN(S(=O)(=O)c2ccc(F)c(Cl)c2)CC1)N1CCc2ccccc2C1,9.2µM,–,–,–,–,–
Cc1ccc2nc(NC(=O)c3ccc(S(=O)(=O)N4CCCc5ccccc54)cc3)sc2c1,–,–,16µM,–,?,–
CCCN1CCN(C(=O)c2ccc3[nH]c(C)c(C)c3c2)CC1,–,-87.2,·,–,·,–
Cc1ccccc1-c1noc(N)c1C#N,?,–,16µM,–,5.2µM,–
O=C(Nc1nc2ccc(F)cc2s1)c1cccc(S(=O)(=O)N2CCc3ccccc32)c1,2.9µM,–,–,?,–,–
COc1cc(-c2ccno2)ccc1S(=O)(=O)N1CCN(c2ccc(F)cc2)CC1,?,·,·,?,·,–
O=C(COC(=O)C1CC1)NCCc1ccc(Cl)cc1,–,–,–,–,3.7µM,–
SMILES,KB-V1 cytotox,D3 antag,MCF10A rereplic,KB-3-1 tox,SW480 rereplic,D3 ag
O=S(=O)(c1ccccc1)N(Cc1nc(-c2ccccc2)no1)C1CCCCC1,10.3µM,-52.8,–,25.9µM,–,–
Cc1ccc(-n2nc3c4c(cccc4c2=O)-c2ccccc2-3)cc1,8.2µM,–,?,?,–,–
Cc1cccc(NC(=O)c2c(NC(=O)c3ccco3)sc3c2CCC(C(C)(C)C)C3)c1 (configuration not stated),–,·,·,–,·,–
COc1ccc(NC(=O)c2ccc(CNS(=O)(=O)c3ccc4c(c3)C(C)(C)C(=O)N4C)cc2)cc1,·,·,·,·,·,–
Cc1ccc(-c2c3c(nc4sc(C(N)=O)c(N)c24)CCC3)cc1,?,–,11.6µM,–,–,–
O=C1c2ccccc2C(=O)N1CCCCSc1nc2ccccc2o1,–,–,–,–,–,–
CC(C)[C@H](NC(=O)C1(c2ccccc2)CCN(C(=O)OC(C)(C)C)CC1)C(=O)O,–,–,–,–,–,–
COc1ccc(CN(C(=O)/C=C/C(=O)c2ccc(OC)cc2O)C(C(=O)NC2CCCCC2)c2ccncc2)cc1 (configuration not stated),2.6µM,–,–,–,?,–
CCOC(=O)c1c(NC(=O)CSc2nnc(Cc3ccccc3)o2)sc(C(C)=O)c1C,18µM,–,–,–,–,–
CC1Cc2cc(S(=O)(=O)CCC(=O)Nc3cccc(F)c3)ccc2N1C(=O)C1CC1 (configuration not stated),·,·,·,·,·,–
CCOc1ccc(CCNC(=O)c2ccc(-n3c(C)cc4c3CCC(C)C4)cc2)cc1OCC (configuration not stated),·,·,·,·,·,–
COc1cccc(/C=N/NC(=O)c2ccncc2)c1OC(=O)c1ccc(Br)cc1,–,–,14.6µM,–,–,–
CC(=O)OC1CCC2C3CCc4cc(O)ccc4C3CCC12C (configuration not stated),18µM,–,?,–,?,–
COc1cccc(CN2CCc3nc(Nc4ccc5c(c4)OCCO5)ncc3C2)c1OC,–,·,·,–,·,–
CCCOc1cccc(C(=O)Nc2ccc(CN3CCOCC3)cc2)c1,–,–,20.6µM,–,–,–
O=C(OCCN1CCN(c2ncc(C(F)(F)F)cc2Cl)CC1)c1ccc(F)cc1,–,?,–,–,–,–
CC1CC(C)CN(c2nc3c(c(=O)[nH]c(=O)n3C)n2CCCSc2nc3ccccc3s2)C1 (configuration not stated),4.1µM,–,–,–,–,–
COc1ccc(OC)c(CC(=O)Nc2ccc3c(c2)c(=O)n(C)n3Cc2cccc(C(F)(F)F)c2)c1,–,-52,·,–,·,–
O=[N+]([O-])c1ccc(Sc2nccn2Cc2ccccc2)c([N+](=O)[O-])c1,?,–,21µM,–,?,–
CC1(C)C=Cc2c(ccc3c2OC[C@H](c2ccc(O)cc2O)C3)O1,–,–,?,–,–,–
Cc1cccc(NC(=O)CN(C)S(=O)(=O)c2ccc3c(c2)CCC(=O)N3)c1C,–,·,·,–,·,–
CCCCCCCCNc1ccc(/C=C/c2ccnc3ccccc23)cc1,–,·,·,–,·,·
CCCCN(CCCC)S(=O)(=O)c1ccc(C(=O)Nc2nnc(COC)o2)cc1,?,-93,?,?,?,–

# Compound activity: PubChem BioAssay, National Center for Advancing Translational Sciences (NCATS)
